According to ChEMBL document CHEMBL1157539, “Thousands of chemical starting points for antimalarial lead identification” (Nature, 2010):

Legend:
Format in all cases: functional
[1] = test system: Plasmodium falciparum; assay: GSK_TCMDC: Inhibition of Plasmodium falciparum 3D7 in whole red blood cells, using parasite LDH activity as an index of growth. Test compounds present at 2uM
[2] = test system: Plasmodium falciparum; assay: GSK_TCMDC: Inhibition of Plasmodium falciparum Dd2 in whole red blood cells, using parasite LDH activity as an index of growth. Test compounds present at 2uM
[3] = test system: HepG2; assay: GSK_TCMDC: Percent inhibition of human HepG2 cell line. Test compounds present at 10uM.

SMILES | Inhibition [1] | Inhibition [2] | Inhibition [3]
COC(=O)c1ccc2nc(-c3cc(-c4cccc(-c5ccccc5)c4)cnc3N)[nH]c2c1 | 100% | 61% | 25%
N=C(/N=C(/NCCCCCCN/C(=N/C(=N)NCc1ccc(Cl)c(Cl)c1)N1CCCCC1)N1CCCCC1)NCc1ccc(Cl)c(Cl)c1 | 100% | 99% | 6%
CCOc1c(CNCCCNc2nc3ccccc3[nH]2)cc(I)cc1OC.Cl | 100% | 4% | 42%
COc1ccc(C(=O)Nc2nonc2-c2ccc(OC)c(OC)c2)cc1Cl | 97% | 97% | 6%
CC(=O)NCC(=O)NC1=NC(=N)N(OCc2ccc3ccccc3c2)C(C)(C)N1 | 95% | 97% | 66%
COC(=O)c1ccc(NC(=O)Nc2ccc(Cn3ncc(N4CCCNCC4)c(Cl)c3=O)cc2)cc1.O=C(O)C(F)(F)F | 83% | 43% | 0%
C=C1C[C@@H](n2cnc3c(NC(=O)c4ccccc4)ncnc32)[C@@H](F)[C@@H]1OC(c1ccccc1)(c1ccccc1)c1ccccc1 | 98% | 97% | 16%
c1ccc(Oc2ccc(Nc3ccnc4cc(-c5ccc(CN6CCCCC6)o5)ccc34)cc2)nc1 | 100% | 100% | 18%
CCN1CCN(c2cc(C)c3cc(NC(=O)c4ccc(N(CC)CC)cc4)ccc3n2)CC1 | 95% | 41% | 38%
Cc1cc(=O)c(-c2ccc(OCCSc3ccc(C(F)(F)F)cn3)cc2)c(C)[nH]1 | 97% | 96% | 2%
CC(C)(C)c1ccc(CN2CCC(NC(=O)c3ccc(-c4cccc(F)c4)s3)CC2)cc1.O=C(O)C(F)(F)F | 92% | 24% | 35%
O=C(Nc1cccc(-c2cccc(F)c2)c1)C1CCN(Cc2ccc(O)cc2)CC1 | 87% | 2% | 13%
COc1ccc(-c2ccc(CNC3Cc4ccccc4C3)cc2)cc1S(=O)(=O)NCCN1CCCC1.O=C(O)C(F)(F)F | 100% | 99% | 30%
Br.CCCCCCCn1c2c(c(=N)c3c1CCC3)CCCC2 | 98% | 98% | 46%
CNCc1ccc(-c2ccc3ccnc(N)c3c2)cc1 | 94% | 98% | 46%
Fc1ccc(-c2oc(C3CCN(CCc4ccc(-c5noc(=S)[nH]5)cc4)CC3)nc2COCC(F)(F)F)cc1 | 97% | 95% | 5%
Cl.OCCNc1nc(Nc2ccc(Cl)cc2)nc2ccccc12 | 100% | 99% | 30%
CCCc1cc(Cc2cnc(N)nc2N)cc(CC)c1O.Cl | 87% | 0% | 56%
CCN(CC)CCNC(=O)c1ccc(NC(=O)c2oc3c(Cl)cccc3c2C)cc1 | 98% | 68% | 24%
CCOc1c(OC)ccc2c1CCN(CCN1CCC(CNC(=O)c3ccc(-c4ccc(C#N)cc4)cc3)CC1)C2 | 92% | 61% | 45%
O=C(Nc1ccc(OC2CCN(Cc3ccco3)CC2)c(Cl)c1)c1ccc2ncccc2c1.O=C(O)C(F)(F)F | 97% | 40% | 0%

SMILES | Inhibition [1] | Inhibition [2] | Inhibition [3]
CCOc1cc2ncnc(Nc3cc(Cl)c(Cl)c(Cl)c3)c2cc1OCC.Cl | 100% | 98% | 11%
CC(C)c1ccc(CN(C)CCCCNC(=O)c2ccc(NC(=O)c3ccc(Cl)cc3)cc2)cc1 | 92% | 0% | 17%
N#Cc1cccc(C(O)CN(Cc2ccccc2)Cc2ccccc2)c1 (centres undefined) | 100% | 100% | 12%
CS(=O)(=O)O.FC(F)(F)COc1ccc2ccccc2c1CCNCCCCNCCc1c(OCC(F)(F)F)ccc2ccccc12 | 100% | 53% | 99%
COc1ccc(O)c(C(=O)c2cc(C#N)c(=O)n(-c3ccc(Oc4ccccc4)cc3)c2)c1 | 97% | 20% | 22%
CCCCCN1CCC(NS(=O)(=O)c2cccc(C(=O)Nc3ccc(Cl)cc3)c2)CC1.O=C(O)C(F)(F)F | 88% | 29% | 24%
FC(F)(F)c1cccc2c(NN=Cc3ccccc3)ccnc12 | 100% | 90% | 10%
O=c1cc(NCCCNC(c2ccccc2)c2ccc(Cl)c(Cl)c2)[nH]c2ccccc12 (centres undefined) | 89% | 94% | 13%
Cc1cccc2nc(-c3cccc(-c4ccc(NC(=O)Cc5c[nH]cn5)cc4)c3)[nH]c12 | 100% | 93% | 4%
CCCc1cc(Cc2cnc(N)nc2N)cc(CCC)c1OCCCCC(=O)OCC | 93% | 0% | 1%
COc1cc(NCC(C)CNCc2cn(Cc3ccccc3)c3ccccc23)nc2ccccc12 (centres undefined) | 90% | 55% | 21%
COc1ccc2nccc(N/N=C/c3ccccc3[N+](=O)[O-])c2c1 | 100% | 100% | 67%
CS(=O)(=O)c1ccc(-c2cnc(N)c(-c3ccc(O)cc3)c2)cc1 | 84% | 94% | 38%
Cc1ccc(Nc2nc(C)cc(Nc3cccc(C#N)c3)n2)cc1 | 100% | 96% | 14%
Cc1cccc2nc(-c3ccc(-c4cccc(NC(=O)C(C)CN5CCN(C)CC5)c4)cc3)[nH]c12 (centres undefined) | 98% | 51% | 5%
Cc1ccc(Nc2nc(N)c3ccccc3n2)cc1.Cl | 94% | 12% | 9%
FC(F)(F)c1ccc2[nH]ccc(=NN=CC=Cc3ccccc3)c2c1 | 82% | 9% | 0%
CC1(C)N=C(N)N=C(N)N1OCc1cc2ccccc2cc1CON1C(N)=NC(N)=NC1(C)C | 92% | 51% | 0%
N#Cc1ccc(N2CCN(Cc3cccc(-c4cccc(-c5nc6cc(F)ccc6[nH]5)c4)c3)CC2)nc1.O=C(O)C(F)(F)F | 90% | 52% | 26%
COCCNC(=O)C(CNC(=O)c1ccc2c(c1)OCO2)NC(=O)c1ccc(-c2ccccc2)cc1 (centres undefined) | 90% | 3% | 14%
N#CCCN1CCN(Cc2ccc(-c3cccc(-c4nc5cc(F)ccc5[nH]4)c3)cc2)CC1.O=C(O)C(F)(F)F | 91% | 17% | 16%

SMILES | Inhibition [1] | Inhibition [2] | Inhibition [3]
OC[C@H]1CCCN1CC#Cc1cc2c(Nc3ccc(OCc4cccc(F)c4)c(Cl)c3)ncnc2s1 | 89% | 6% | 13%
Cc1cc(N(C)C2CCN(C)C2)nc(Nc2ccccc2Cl)n1 (centres undefined) | 100% | 84% | 1%
O=C(NCCN1CCCC1)c1cc(-c2ccc(Cl)c(O)c2)c(-c2ccncc2)o1 | 92% | 0% | 0%
Cc1cccc(-c2ccc3c(c2)CC(NCc2cccc(-n4ccnc4)c2)C3)c1 (centres undefined) | 100% | 49% | 11%
Cc1cccc2nc(-c3cccc(-c4cccc(CNCc5cccc(N)c5)c4)c3)[nH]c12.O=C(O)C(F)(F)F | 100% | 73% | 14%
O=C(N/N=C/c1nc2ccccc2[nH]1)c1cccc([N+](=O)[O-])c1 | 99% | 82% | 0%
O=C1COc2ccc(CNC3CCC(O)(CCc4ccnc5cc6c(cc45)OCCO6)CC3)nc2N1 (centres undefined) | 92% | 0% | 0%
Cl.c1ccc(-c2nc3ccccc3[nH]2)c(Nc2ccnc3cc(-c4nccs4)ccc23)c1 | 100% | 98% | 0%
CCCCCCOc1ccccc1C(=O)NCCOc1ccc(Cl)cc1 | 84% | 37% | 16%
CN(C)CCNC(=O)c1cccc(-c2cnc3ccc(NCc4ccc(Cl)c(Cl)c4)nn23)c1 | 100% | 53% | 31%
CCc1c[nH]c2c(N3CCCCS3(=O)=O)cc(C(=O)N[C@@H](Cc3ccccc3)[C@H](O)CNCc3cccc(OC)c3)cc12.O=CO | 86% | 91% | 0%
CCN(C(=O)CSc1cc(C)c2cc(C)cc(C)c2n1)C1CCS(=O)(=O)C1 (centres undefined) | 97% | 82% | 5%
CNC(=O)C1Cc2c([nH]c3ccc(Br)cc23)C2(CCN(CCc3ccccc3)CC2)N1 (centres undefined) | 100% | 60% | 15%
CCC(=O)c1ccc(-c2ccc(=O)n(CC(=O)N(CCN(CC)CC)Cc3ccc(-c4ccc(C(F)(F)F)cc4)cc3)n2)cc1 | 98% | 67% | 91%
Br.CC1(C)NC(N)=NC(=N)N1OCCCCCOc1ccccc1 | 95% | 97% | 61%
Cl.Clc1ccc2c(N3CCN(CCN4CCN(c5ccnc6cc(Cl)ccc56)CC4)CC3)ccnc2c1 | 99% | 100% | 10%
CCCN(CC1CC1)c1ncc(-c2ccccc2CNCc2ccccc2O)cn1 | 100% | 98% | 4%
CCNc1cc(C)nc(Nc2ccccc2)n1 | 92% | 8% | 16%
N=C(NCc1ccccc1)Nc1nc(-c2ccc(OCCCn3ccnc3)cc2)cs1 | 100% | 55% | 10%
O=C(NC1CCN(CCN2CCc3ccccc3CC2)CC1)c1ccc(-c2ccc(C(F)(F)F)cc2)cc1 | 99% | 43% | 45%
Cl.FC(F)(F)c1cc(Nc2ccc(Oc3ccccc3)cc2)c2cc(-c3ccncc3)ccc2n1 | 100% | 70% | 0%
